From the supplement of paper PMC10849652
Targets with a hit are over-represented here; the source holds about 8,800 in all. About 0.5% of all pairs of compound and target were hits. Unmarked numbers belong to inactive results.

Experiments:
Experiment in all cases: log2 fold change, soluble protein after heating vs DMSO (PISA); higher = thermal stabilisation; K562 lysate, 10 uM; active = over 0.2 and 3.5 SD of the protein, either way, in both replicates (recomputed)
[1] = compound: NCC(=O)Nc1ccc(-n2nc(C(F)(F)F)cc2-c2ccc3c(ccc4ccccc43)c2)cc1
In short: (§1)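 To prepare the extract, K562 pellets were dounce-homogenised in PBS pH 7.4 with 1 mM MgCl2, giving crude material at 1 mg/mL protein. This was treated with 10 μM compound for 30 min, then heated in aliquots for 3 min over 48°C-58°C before pooling and addition of NP-40 to 0.5% at 4°C. Centrifugation at 21,000xg for 90 min left soluble protein in the supernatant, which TMTpro 16plex LC-MS/MS quantified with equalised channel sums. Results are log-two fold changes in thermal stability compared with solvent controls, from duplicates.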

vorinostat = compound: O=C(CCCCCCC(=O)Nc1ccccc1)NO [vorinostat]
In short: as §1

silmitasertib = compound: O=C(O)c1ccc2c(c1)nc(Nc1cccc(Cl)c1)c1ccncc12 [silmitasertib]
In short: as §1

[2] = compound: O=C1NC(=O)C(c2cnc3ccccn23)=C1c1cn2c3c(cc(F)cc13)CN(C(=O)N1CCCCC1)CC2
In short: as §1

entospletinib = compound: c1cn2cc(-c3ccc4cn[nH]c4c3)nc(Nc3ccc(N4CCOCC4)cc3)c2n1 [entospletinib]
In short: as §1

UniProt P09104, sequence (P09104 whole entry, looked up): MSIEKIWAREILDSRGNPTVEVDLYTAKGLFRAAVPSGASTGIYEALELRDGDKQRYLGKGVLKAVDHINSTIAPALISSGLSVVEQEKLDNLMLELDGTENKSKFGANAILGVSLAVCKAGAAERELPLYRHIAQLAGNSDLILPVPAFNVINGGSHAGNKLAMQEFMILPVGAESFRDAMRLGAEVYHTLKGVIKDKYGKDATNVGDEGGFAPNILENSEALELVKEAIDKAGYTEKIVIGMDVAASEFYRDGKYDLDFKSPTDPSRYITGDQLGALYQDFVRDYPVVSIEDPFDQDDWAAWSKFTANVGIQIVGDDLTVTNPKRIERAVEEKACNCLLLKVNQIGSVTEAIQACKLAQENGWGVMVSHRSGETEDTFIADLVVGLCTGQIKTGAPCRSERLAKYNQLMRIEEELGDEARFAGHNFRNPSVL
UniProt Q92889, sequence (Q92889 whole entry, looked up): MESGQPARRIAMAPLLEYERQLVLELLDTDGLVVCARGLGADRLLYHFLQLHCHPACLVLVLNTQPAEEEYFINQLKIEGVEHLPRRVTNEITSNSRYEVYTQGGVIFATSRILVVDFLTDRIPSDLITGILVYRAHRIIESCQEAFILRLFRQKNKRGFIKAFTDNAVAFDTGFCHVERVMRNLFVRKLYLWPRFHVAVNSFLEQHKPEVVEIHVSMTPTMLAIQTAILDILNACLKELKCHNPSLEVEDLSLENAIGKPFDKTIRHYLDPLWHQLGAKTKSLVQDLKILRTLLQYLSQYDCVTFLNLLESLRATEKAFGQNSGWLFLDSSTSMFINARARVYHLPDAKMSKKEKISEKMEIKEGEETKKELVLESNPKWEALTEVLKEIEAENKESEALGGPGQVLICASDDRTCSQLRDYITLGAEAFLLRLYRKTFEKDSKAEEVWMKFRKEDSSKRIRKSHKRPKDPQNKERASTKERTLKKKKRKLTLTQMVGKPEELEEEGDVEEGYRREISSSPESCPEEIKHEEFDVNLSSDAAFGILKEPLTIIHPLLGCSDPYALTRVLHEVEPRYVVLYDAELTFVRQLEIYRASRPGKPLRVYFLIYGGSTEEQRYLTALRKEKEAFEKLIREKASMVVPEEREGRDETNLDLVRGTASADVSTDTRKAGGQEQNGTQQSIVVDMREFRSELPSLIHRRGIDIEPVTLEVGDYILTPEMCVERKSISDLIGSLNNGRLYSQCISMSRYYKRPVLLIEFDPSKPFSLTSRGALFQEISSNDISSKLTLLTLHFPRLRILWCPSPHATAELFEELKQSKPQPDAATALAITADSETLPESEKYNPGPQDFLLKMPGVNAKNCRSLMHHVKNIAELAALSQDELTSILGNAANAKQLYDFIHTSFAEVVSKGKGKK
UniProt Q9BQI3, sequence (Q9BQI3 whole entry, looked up): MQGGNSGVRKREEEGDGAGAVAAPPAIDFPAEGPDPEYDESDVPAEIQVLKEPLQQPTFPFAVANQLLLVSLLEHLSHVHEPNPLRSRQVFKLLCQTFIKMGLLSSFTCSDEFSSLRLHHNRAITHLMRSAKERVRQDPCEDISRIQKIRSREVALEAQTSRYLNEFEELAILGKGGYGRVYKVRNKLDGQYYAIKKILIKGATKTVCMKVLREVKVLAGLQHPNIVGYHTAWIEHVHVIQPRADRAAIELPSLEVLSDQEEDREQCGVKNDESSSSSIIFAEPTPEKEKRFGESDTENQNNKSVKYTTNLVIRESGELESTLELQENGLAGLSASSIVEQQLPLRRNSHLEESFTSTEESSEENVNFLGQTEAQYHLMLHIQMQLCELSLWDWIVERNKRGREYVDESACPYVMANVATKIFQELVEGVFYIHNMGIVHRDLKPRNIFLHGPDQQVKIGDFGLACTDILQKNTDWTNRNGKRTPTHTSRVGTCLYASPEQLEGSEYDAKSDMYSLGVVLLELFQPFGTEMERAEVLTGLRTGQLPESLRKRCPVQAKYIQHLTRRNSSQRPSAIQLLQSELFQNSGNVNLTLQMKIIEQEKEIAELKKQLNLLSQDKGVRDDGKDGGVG
UniProt Q6Y7W6, sequence (Q6Y7W6 whole entry, looked up): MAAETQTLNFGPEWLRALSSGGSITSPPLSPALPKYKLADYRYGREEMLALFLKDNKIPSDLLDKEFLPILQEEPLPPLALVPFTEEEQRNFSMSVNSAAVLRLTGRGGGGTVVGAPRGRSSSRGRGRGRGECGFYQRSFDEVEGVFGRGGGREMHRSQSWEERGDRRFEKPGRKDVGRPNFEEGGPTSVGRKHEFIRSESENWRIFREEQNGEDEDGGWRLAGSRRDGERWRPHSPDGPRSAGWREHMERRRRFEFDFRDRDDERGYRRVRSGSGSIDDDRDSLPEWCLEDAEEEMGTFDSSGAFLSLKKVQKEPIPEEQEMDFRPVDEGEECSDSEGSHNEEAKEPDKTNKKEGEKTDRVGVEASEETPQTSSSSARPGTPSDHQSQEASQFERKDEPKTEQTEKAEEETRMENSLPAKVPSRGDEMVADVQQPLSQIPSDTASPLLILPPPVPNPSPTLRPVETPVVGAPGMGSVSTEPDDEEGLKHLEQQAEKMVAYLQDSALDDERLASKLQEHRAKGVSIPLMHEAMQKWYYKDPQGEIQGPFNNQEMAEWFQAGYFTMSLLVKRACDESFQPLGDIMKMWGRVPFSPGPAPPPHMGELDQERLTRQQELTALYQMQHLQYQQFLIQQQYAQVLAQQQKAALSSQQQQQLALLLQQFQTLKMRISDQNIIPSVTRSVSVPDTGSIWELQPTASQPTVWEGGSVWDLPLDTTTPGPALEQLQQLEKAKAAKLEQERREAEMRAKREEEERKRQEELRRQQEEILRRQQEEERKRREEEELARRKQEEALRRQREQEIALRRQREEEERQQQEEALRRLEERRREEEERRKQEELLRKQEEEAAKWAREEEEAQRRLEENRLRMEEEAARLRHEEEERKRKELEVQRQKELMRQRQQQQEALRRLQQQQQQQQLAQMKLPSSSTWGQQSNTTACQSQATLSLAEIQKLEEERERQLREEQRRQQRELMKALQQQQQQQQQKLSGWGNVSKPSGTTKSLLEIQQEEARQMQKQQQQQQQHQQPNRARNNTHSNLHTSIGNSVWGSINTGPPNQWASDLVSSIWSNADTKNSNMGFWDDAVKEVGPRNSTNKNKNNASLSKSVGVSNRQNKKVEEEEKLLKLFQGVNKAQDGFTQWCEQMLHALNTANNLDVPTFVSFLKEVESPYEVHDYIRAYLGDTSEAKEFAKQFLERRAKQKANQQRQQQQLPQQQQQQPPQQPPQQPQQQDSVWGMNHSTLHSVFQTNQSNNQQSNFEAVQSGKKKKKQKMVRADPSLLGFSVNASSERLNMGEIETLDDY
UniProt P51114, sequence (P51114 whole entry, looked up): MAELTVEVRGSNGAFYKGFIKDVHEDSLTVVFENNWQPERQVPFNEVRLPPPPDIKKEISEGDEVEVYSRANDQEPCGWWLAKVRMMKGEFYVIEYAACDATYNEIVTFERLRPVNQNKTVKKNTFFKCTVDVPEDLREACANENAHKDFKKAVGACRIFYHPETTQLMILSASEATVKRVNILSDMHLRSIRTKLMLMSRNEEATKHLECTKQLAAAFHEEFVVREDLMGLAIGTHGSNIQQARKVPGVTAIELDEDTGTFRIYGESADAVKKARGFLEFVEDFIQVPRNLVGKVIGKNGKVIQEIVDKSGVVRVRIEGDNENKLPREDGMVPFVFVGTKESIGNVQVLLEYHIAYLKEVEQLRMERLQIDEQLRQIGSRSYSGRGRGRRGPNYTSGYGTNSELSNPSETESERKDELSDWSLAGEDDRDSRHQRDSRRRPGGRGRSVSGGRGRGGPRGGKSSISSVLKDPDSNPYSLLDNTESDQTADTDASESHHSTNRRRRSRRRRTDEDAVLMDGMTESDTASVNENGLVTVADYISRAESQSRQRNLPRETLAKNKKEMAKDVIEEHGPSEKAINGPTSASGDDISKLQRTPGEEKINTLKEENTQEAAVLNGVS
UniProt Q8WWZ3, sequence (Q8WWZ3 whole entry, looked up): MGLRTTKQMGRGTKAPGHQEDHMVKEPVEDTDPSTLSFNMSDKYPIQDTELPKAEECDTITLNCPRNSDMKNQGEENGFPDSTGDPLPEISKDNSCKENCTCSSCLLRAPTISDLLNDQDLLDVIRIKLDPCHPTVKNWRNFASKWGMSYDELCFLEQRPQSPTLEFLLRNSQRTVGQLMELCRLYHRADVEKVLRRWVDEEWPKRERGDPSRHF
UniProt Q8TAG9, sequence (Q8TAG9 whole entry, looked up): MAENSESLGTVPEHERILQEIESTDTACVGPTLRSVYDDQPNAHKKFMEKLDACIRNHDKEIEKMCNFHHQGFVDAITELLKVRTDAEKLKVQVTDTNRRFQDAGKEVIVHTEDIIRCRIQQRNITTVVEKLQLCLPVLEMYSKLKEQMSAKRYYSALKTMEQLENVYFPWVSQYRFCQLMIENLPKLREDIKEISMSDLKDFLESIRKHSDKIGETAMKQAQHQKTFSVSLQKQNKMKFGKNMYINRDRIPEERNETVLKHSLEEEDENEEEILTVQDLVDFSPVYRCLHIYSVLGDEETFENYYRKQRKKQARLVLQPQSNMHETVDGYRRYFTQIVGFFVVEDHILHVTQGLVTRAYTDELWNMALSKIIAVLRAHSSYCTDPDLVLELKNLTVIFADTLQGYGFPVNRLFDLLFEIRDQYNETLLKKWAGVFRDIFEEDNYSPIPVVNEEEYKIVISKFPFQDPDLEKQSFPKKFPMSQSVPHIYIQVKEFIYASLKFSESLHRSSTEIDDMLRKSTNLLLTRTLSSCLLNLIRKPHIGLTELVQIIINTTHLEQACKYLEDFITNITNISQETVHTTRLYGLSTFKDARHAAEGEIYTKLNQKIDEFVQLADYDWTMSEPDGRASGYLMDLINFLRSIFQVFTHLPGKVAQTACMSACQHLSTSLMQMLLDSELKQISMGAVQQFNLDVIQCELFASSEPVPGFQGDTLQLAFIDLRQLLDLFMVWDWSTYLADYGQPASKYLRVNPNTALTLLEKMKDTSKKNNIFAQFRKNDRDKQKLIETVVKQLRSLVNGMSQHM
UniProt O43768, sequence (O43768 whole entry, looked up): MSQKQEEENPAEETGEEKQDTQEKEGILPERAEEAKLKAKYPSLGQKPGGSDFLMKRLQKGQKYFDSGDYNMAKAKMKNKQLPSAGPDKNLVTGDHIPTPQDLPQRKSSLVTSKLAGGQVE

Target	log2 fold change [1]	log2 fold change (vorinostat)	log2 fold change (silmitasertib)	log2 fold change [2]	log2 fold change (entospletinib)
FUBP3 (UniProt Q96I24)	-0.001	-0.325 (active)	-0.032	0.047	-0.065
EXOC3 (UniProt O60645)	0.018	-0.221 (active)	0.03	0.002	-0.026
EEF1AKMT4 (UniProt P0DPD7)	0.053	-0.312 (active)	0.029	0.035	0.012
GIGYF2 (UniProt Q6Y7W6)	-0.001	-0.252 (active)	-0.007	-0.042	0.017
FXR1 (UniProt P51114)	-0.006	-0.257 (active)	0.045	-0.041	0.023
ENSA isoform 3 (UniProt O43768)	-0.029	0.144	-0.019	0.003	-0.014
ETHE1 (UniProt O95571)	-0.01	-0.113	0.009	0	-0.02
GEMIN2 (UniProt O14893)	0.003	-0.425 (active)	0.002	0.04	-0.005
ERCC4 (UniProt Q92889)	0.026	-0.241 (active)	0.002	-0.065	0.021
EEF1A1, A0A087WVQ9	-0.025	-0.541 (active)	-0.002	-0.022	0.015
GAPDH (UniProt P04406)	0	0.309 (active)	-0.033	0.014	0.003
DVL2 (UniProt O14641)	-0.056	0.33 (active)	0.049	0.078	-0.015
FASTKD5 (UniProt Q7L8L6)	0.016	-0.354 (active)	0.053	0.022	-0.008
FAT2 (UniProt Q9NYQ8)	0.393	0.001	0.098	0.178	0.162
EPB41 (UniProt P11171)	-0.046	0.035	0.007	-0.034	0
FAM53B (UniProt Q14153)	0.056	-0.06	0.049	0.02	-0.003
GAPVD1 isoform 6 (UniProt Q14C86)	-0.033	-0.292 (active)	0.04	-0.001	-0.002
FHOD1 (UniProt Q9Y613)	-0.018	-0.47 (active)	0.008	-0.02	-0.002
ENO1, A0A2R8YEM5	-0.032	0.119	-0.005	0.017	0.04
FBXO45 (UniProt P0C2W1)	-0.013	-0.367 (active)	0.127	0.021	-0.05
EFCAB14 (UniProt O75071)	0.039	0.327 (active)	-0.054	0.029	0.013
ENO1 isoform 2 (UniProt P06733)	-0.008	0.099	0.045	0.005	-0.05
EGLN1 (UniProt Q9GZT9)	0.008	-0.395 (active)	0.025	-0.024	-0.009
GFPT1 (UniProt Q06210)	0.034	-0.409 (active)	0.004	0.012	0.019
GABPB1 (UniProt Q06547)	0	-0.299 (active)	0.008	-0.052	-0.004
FTSJ1 (UniProt Q9UET6)	-0.024	-0.326 (active)	0.024	0.009	0.05
FAM83A (UniProt Q86UY5)	-0.049	-0.417 (active)	-0.034	-0.052	-0.002

Target	log2 fold change [1]	log2 fold change (vorinostat)	log2 fold change (silmitasertib)	log2 fold change [2]	log2 fold change (entospletinib)
FECH isoform 2 (UniProt P22830)	-0.185	-0.401	-0.03	-0.021	0.977
EIF2B4 (UniProt Q9UI10)	0.028	-0.135	0.013	-0.006	-0.05
ENO2 (UniProt P09104)	-0.021	0.03	-0.014	0.001	-0.068
ERBIN isoform 8 (UniProt Q96RT1)	-0.016	-0.008	-0.001	-0.017	-0.002
ELAVL4 (UniProt P26378)	0.016	-0.402 (active)	-0.046	0.004	-0.067
EXOC6 (UniProt Q8TAG9)	-0.074	-0.301 (active)	0.057	-0.006	0.021
EDARADD (UniProt Q8WWZ3)	0.022	-0.168	0.02	-0.05	-0.057
ERLIN1 (UniProt O75477)	-0.07	0.063	0.064	0.03	0.023
EIF2AK2 (UniProt P19525)	0.021	-0.415 (active)	0.038	-0.017	0.068
GALK1 isoform 2 (UniProt P51570)	-0.017	-0.338 (active)	0.063	0.023	-0.088
FREM2 (UniProt Q5SZK8)	0.094	0.048	0.085	-0.11	-0.003
GCN1 (UniProt Q92616)	0.01	-0.374 (active)	0.114	0.033	-0.011
EIF2B3 (UniProt Q9NR50)	-0.006	-0.244 (active)	0.01	0.009	-0.004
GEMIN4 (UniProt P57678)	-0.025	-0.435 (active)	0.1	0.019	0.034
EWSR1 isoform 5 (UniProt Q01844)	0.027	0.036	-0.034	0.006	0.014
FARSB (UniProt Q9NSD9)	-0.01	0.015	0.013	-0.013	0.011
FAM114A2 (UniProt Q9NRY5)	-0.056	0.262	-0.015	-0.034	0
EPHX2 (UniProt P34913)	0.002	0.243 (active)	0.002	-0.021	-0.058
EIF2D (UniProt P41214)	0.03	-0.385 (active)	0.032	0.04	0.02
EIF3I (UniProt Q13347)	0.022	-0.316 (active)	0.061	-0.005	0.005
DSTN (UniProt P60981)	-0.012	-0.34 (active)	0.014	-0.031	-0.021
EEF1A1P5 (UniProt Q5VTE0)	0.04	-0.311 (active)	-0.017	0.005	0.033
EIF2AK1 (UniProt Q9BQI3)	-0.089	-0.18	0.03	-0.059	0.009
DYRK1A (UniProt Q13627)	0.021	-0.253	0.247 (active)	0.01	0.005
EXOC4 (UniProt Q96A65)	0.009	-0.389 (active)	0.041	-0.022	-0.006
GDPD1 (UniProt Q8N9F7)	-0.137	0.056	0.033	0.177	-0.092
ECH1 (UniProt Q13011)	0.041	0.081	-0.026	-0.052	0.022
